Screen size: about 5,500 compounds; about 2,000 (36%) were called active. About 18% were inconclusive and are not listed. Rule as the data show it: active = normalized growth mostly below about 0.91 (no sharp cut-off); inconclusive = no clear call, values can overlap the other calls; inactive = mostly above about 0.92. This is one part of the list.
Assay: chemical genetic growth profiling, strain panel (AID 1159580);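 also: tested at 20 µM; growth read once vehicle control cultures reached saturation at 30 °C; 1 = growth at the plate median or of vehicle wells; lower values mean less growth of the strain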
Conditions: S. cerevisiae deletion strains, growth OD
[1] = locus YHR030C, strain SLT2, active compounds read low
[2] = locus YHR079C, strain IRE1, active compounds read low
[3] = locus YJL095W, strain BCK1, active compounds read low
[4] = locus YJR066W, strain TOR1, active compounds read low
[5] = locus YLR113W, strain HOG1, active compounds read low
[6] = locus YNL183C, strain NPR1, active compounds read low
[7] = locus YOR231W, strain MKK1, active compounds read low
[8] = locus YPL256C, strain CLN2, active compounds read low

Measured: normalized growth

O=C1c2ccccc2C(=O)C1c1ccc(Br)cc1
active: [1] 0.851 | [2] 0.816 | [4] 0.823 | [5] 0.717 | [6] 0.818 | [7] 0.853 | [8] 0.712
inactive: [3] 0.888

COc1ccc(C2CC(c3ccc(C)cc3C)=NN2C(C)=O)cc1 (centres undefined)
inactive: locus YAR019C, strain CDC15, active compounds read low 0.997 | locus YBL105C, strain PKC1, active compounds read low 0.993 | locus YBR135W, strain CKS1, active compounds read low 0.984 | locus YBR136W, strain MEC1, active compounds read low 0.981 | locus YBR160W, strain CDC28, active compounds read low 0.995 | locus YDL017W, strain CDC7, active compounds read low 0.992 | locus YDL028C, strain MPS1, active compounds read low 0.984 | locus YDL101C, strain DUN1, active compounds read low 0.987 | locus YDL108W, strain KIN28, active compounds read low 0.977 | locus YDL132W, strain cdc53, active compounds read low 0.994 | locus YDL214C, strain PRR2, active compounds read low 0.872 | locus YDR052C, strain DBF4, active compounds read low 0.999 | locus YDR054C, strain cdc34, active compounds read low 0.983 | locus YDR226W, strain ADK1, active compounds read low 0.985 | locus YDR477W, strain SNF1, active compounds read low 0.919 | locus YER123W, strain YCK3, active compounds read low 0.85 | locus YER133W, strain GLC7, active compounds read low 0.911 | locus YFL009W, strain cdc4, active compounds read low 0.984 | locus YFL029C, strain CAK1, active compounds read low 0.994 | locus YFR003C, strain YPI1, active compounds read low 0.988 | locus YFR019W, strain FAB1, active compounds read low 0.937 | locus YFR028C, strain CDC14, active compounds read low 0.981 | locus YGR040W, strain KSS1, active compounds read low 0.89 | locus YGR052W, strain FMP48, active compounds read low 0.971 | locus YGR092W, strain DBF2, active compounds read low 0.909 | [1] 1.04 | [2] 0.971 | locus YHR082C, strain KSP1, active compounds read low 0.984 | locus YHR205W, strain SCH9, active compounds read low 0.931 | locus YIL147C, strain SLN1, active compounds read low 0.978 | [3] 0.967 | locus YJL128C, strain PBS2, active compounds read low 0.907 | locus YJL157C, strain FAR1, active compounds read low 0.889 | locus YJR016C, strain ILV3, active compounds read low 0.994 | locus YJR066W, strain TOR1 (second series), active compounds read low 0.881 | [4] 0.978 | locus YKL048C, strain ELM1, active compounds read low 0.955 | locus YKL067W, strain YNK1, active compounds read low 0.908 | locus YKL101W, strain HSL1, active compounds read low 0.905 | locus YKL193C, strain SDS22, active compounds read low 0.989 | locus YKL203C, strain TOR2, active compounds read low 0.981 | [5] 0.868 | locus YLR133W, strain CKI1, active compounds read low 0.93 | locus YLR403W, strain SFP1, active compounds read low 0.916 | locus YML070W, strain DAK1, active compounds read low 0.888 | locus YMR001C, strain CDC5, active compounds read low 0.998 | locus YMR205C, strain PFK2 (second series), active compounds read low 0.913 | locus YMR277W, strain FCP1, active compounds read low 0.986 | locus YNL006W, strain LST8, active compounds read low 0.998 | locus YNL020C, strain ARK1, active compounds read low 0.914 | locus YNL161W, strain CBK1, active compounds read low 0.997 | [6] 0.995 | locus YNL207W, strain RIO2, active compounds read low 0.991 | locus YNL222W, strain SSU72, active compounds read low 0.991 | locus YNL307C, strain MCK1 (second series), active compounds read low 0.931 | locus YOL078W, strain AVO1, active compounds read low 0.994 | locus YOL136C, strain PFK27, active compounds read low 0.887 | locus YOR061W, strain CKA2, active compounds read low 0.881 | locus YOR119C, strain RIO1, active compounds read low 0.979 | [7] 0.927 | locus YOR329C, strain SCD5, active compounds read low 0.997 | locus YPL031C, strain PHO85, active compounds read low 0.917 | locus YPL153C, strain RAD53, active compounds read low 0.905 | locus YPL204W, strain HRR25, active compounds read low 0.922 | locus YPL209C, strain IPL1, active compounds read low 0.998 | [8] 0.975 | locus YPR025C, strain CCL1, active compounds read low 0.992 | locus YPR106W, strain ISR1, active compounds read low 0.979 | locus YPR111W, strain DBF20, active compounds read low 0.977 | strain NNK1, active compounds read low 0.97 | strain TSCII, active compounds read low 0.995

Source: PubChem BioAssay AID1159580 (chemical genetic matrix, 2015)
